Source: PubChem (The Scripps Research Institute Molecular Screening Center)
Rin1-Abl PPI inh: blocks binding of human Rin1 to Abl | TR-FRET Rin1/Abl binding, biochemical | inhibition, % at 7.35 µM | actives 0.4% (n = 360,000) | AID 588664; in the data active = inhibition above about 5%, passing the limit was not always enough
PAFAH1B3 inh: PAFAH1B3 (human) inhibition. recombinant PAFAH1B3, FP-rhodamine probe, fluorescence polarization. inhibition, % at 3.39 µM. actives 0.28% (n = 340,000). AID 492972;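 active = inhibition above the screen-wide average of all tested compounds plus 3 SD, cut at about 25% in these data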;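 also: 0% = enzyme with DMSO only and 100% = wells lacking PAFAH1B3 protein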
E coli Lon inh: E. coli protease La inhibition; actives 0.42% (n = 360,000); inhibition, % at 7.94 µM; AID 602123; purified E. coli Lon protease, fluorescence polarization; in the data active = inhibition above about 13%, passing the limit was not always enough;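 also: 0% = enzyme with probe and DMSO and 100% = no enzyme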
pPAFAH inh: pPAFAH (human) enzyme inhibition | Q13093 | inhibition, % at 3.39 µM | recombinant pPAFAH, FP-rhodamine probe fluorescence polarization | actives 1.5% (n = 330,000);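 active = inhibition above the mean inhibition across the screen plus 3 SD, cut at about 25% in these data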;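 also: inhibitors block binding of the rhodamine activity-based probe so polarization drops; 0% = enzyme with DMSO and 100% = wells lacking pPAFAH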
Target sequence (Q13093 whole entry, looked up): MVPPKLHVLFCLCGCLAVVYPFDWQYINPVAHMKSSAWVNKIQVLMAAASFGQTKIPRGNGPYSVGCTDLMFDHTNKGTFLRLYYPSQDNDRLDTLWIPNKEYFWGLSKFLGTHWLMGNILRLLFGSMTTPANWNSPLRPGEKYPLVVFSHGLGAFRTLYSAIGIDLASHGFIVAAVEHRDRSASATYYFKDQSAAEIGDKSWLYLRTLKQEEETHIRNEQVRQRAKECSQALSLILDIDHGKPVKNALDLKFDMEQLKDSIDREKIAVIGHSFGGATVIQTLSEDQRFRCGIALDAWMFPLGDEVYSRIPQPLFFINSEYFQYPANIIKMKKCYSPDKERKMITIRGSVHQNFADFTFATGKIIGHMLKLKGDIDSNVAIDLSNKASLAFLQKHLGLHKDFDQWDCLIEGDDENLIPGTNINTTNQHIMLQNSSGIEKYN
PAFAH1B2 FP inh: PAFAH1B2 (human) inhibition; AID 492953; inhibition, % at 3.39 µM; actives 1.2% (n = 340,000); recombinant PAFAH1B2, FP-rhodamine activity probe, fluorescence polarization;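 active = inhibition above the mean of all tested compounds plus 3 SD, cut at about 24% in these data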;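 also: 0% = enzyme with DMSO and 100% = wells lacking PAFAH1B2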
PAFAH2 inh: PAFAH2 (human) inhibition. Q99487. recombinant PAFAH2, FP-rhodamine activity probe, fluorescence polarization. inhibition, % at 3.39 µM. actives 0.99% (n = 340,000);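 active = inhibition above the mean over all tested compounds plus 3 SD, cut at about 30% in these data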;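 also: inhibitors block probe labeling of enzyme so polarization drops; 0% = enzyme with DMSO and 100% = wells lacking PAFAH2 protein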
The depositor's hits bear a star; . = no result shown. An excerpt weighted towards active compounds, which were near 3.1% of everything screened.

SMILES	Rin1-Abl PPI inh	PAFAH1B3 inh	E coli Lon inh	pPAFAH inh	PAFAH1B2 FP inh	PAFAH2 inh
CC(=O)c1ccc(N2CCN(C(=O)/C=C/c3ccc(S(=O)(=O)N4CCOCC4)cc3)CC2)cc1	-2	0	-1	32*	2	0
O=C1NC(=O)/C(=C\c2ccccc2Oc2ccc(F)c(F)c2)S1	1	-11	1	8	26*	-4
Cc1cccc(-c2nc3sc(C)cc3c(=O)o2)c1	0	-6	-2	33*	-5	74*
Cc1ccc(NC(=O)CSc2sc3c(O)cc(=O)[nH]c3c2C#N)c(F)c1	-2	13	-19	31*	7	15
COc1ccc(/C=N/N(C)C2=NS(=O)(=O)c3ccccc32)cc1	1	6	7	4	1	2
COc1cc(CCC(=O)N2CCN(c3cccc(C)c3C)CC2)cc(OC)c1OC	0	8	3	7	0	-8
O=C(COC(=O)C1CCC(=O)N1)Nc1ccccc1OC(F)F (stereo unspecified)	2	11	-2	-10	4	8
Cc1cccc(NS(=O)(=O)c2cccc(C(=O)N3CCN(S(=O)(=O)c4ccccc4)CC3)c2)c1	-2	5	-13	10	29*	6
CC(=O)Nc1ccc(NC(=O)C(C)Oc2ccc(C)nc2[N+](=O)[O-])cc1 (stereo unspecified)	-1	3	0	3	-2	2
CCc1ccc(S(=O)(=O)NCCc2csc(-c3ccccc3)n2)s1	-2	-2	2	14	39*	-4
O=C(CSc1ncn[nH]1)NCCc1ccc(Cl)cc1	3	8	12	2	31*	11
C[C@@H]1CN([C@@H](C)CO)C(=O)c2cc(NC(=O)c3ccccc3)ccc2O[C@@H](C)CCCCO[C@@H]1CN(C)S(=O)(=O)c1ccc(F)cc1	-3	.	2	.	.	.
O=C(COC(=O)c1ccc[n+]([O-])c1)Nc1ccc([N+](=O)[O-])cc1C(F)(F)F	-2	1	1	1	7	9
CCc1ccccc1NC(=S)NCCSc1ccc(Cl)cc1	-1	-3	-12	31*	37*	4
CN(CCc1ccccc1)C(=O)c1cccc(NC(=O)Cc2cccc(NC(=O)C3CCCN(C(=O)C4CCCC4)C3)c2)c1 (stereo unspecified)	-3	2	-3	.	6	-2
C#CCOCCOCCOCCNc1nc(N2CCN(C(=O)CCCCCCCCCCNC(=O)Cn3cc(CCCCCN)nn3)CC2)nc(N2CCN(C(=O)CCCCCCCCCCNC(=O)Cn3cc(CCCCCN)nn3)CC2)n1	13*	5	15	5	1	-1
COc1ccc(NS(=O)(=O)c2ccc(N3C(=O)CCC3=O)cc2)cc1	0	11	-5	12	6	3
O=C(Nc1ccc(-n2ccc(C(F)(F)F)n2)cc1)Nc1cccc(Cl)c1	-3	-30	-2	-26	-8	-23
Cc1ccc(C(=O)CCC(=O)Nc2cc(C)ccn2)cc1	-1	1	-13	2	6	-8
Cc1nc(SCC(=O)Nc2ccc(CN3CCCC3)cc2)c2c(C)c(C)sc2n1	2	4	-4	-11	0	9
CC(=O)C(N=Nc1ccccc1)(Sc1nnc(-c2ccccc2)n1-c1ccccc1)C(=O)Nc1ccccc1 (stereo unspecified)	0	-5	-1	0	26*	-10
O=C(Cc1ccc(F)cc1)c1ccc(O)cc1O	-1	2	2	6	25*	6
Cc1ccccc1NC(=O)c1ccccn1	-5	6	-15	27*	1	-9
COc1ccc2nc(Nc3sc4c(c3C(N)=O)CCCC4)sc2c1	1	19	-92	26*	10	0
CC(C)CNC(=O)[C@@H]1CSC2c3ccccc3C(=O)N21 (stereo partly specified)	0	5	-5	.	2	-3
SMILES	Rin1-Abl PPI inh	PAFAH1B3 inh	E coli Lon inh	pPAFAH inh	PAFAH1B2 FP inh	PAFAH2 inh
COc1ccc(-c2cc(-c3c(O)c(OC)c4occc4c3OC)[nH]n2)cc1OC	4	10	-2	34*	4	17
O=C(O)c1ccccc1C(=O)OCc1c(-c2ccccc2)ncc2ccccc12	3	1	3	4	-3	-7
O=C(O/N=C/c1ccc2c(c1)OCO2)c1ccccc1Cl	.	.	.	37*	.	.
Cc1ccc(C2(C)NC(=O)N(CC(=O)Nc3ccc4[nH]c(=O)[nH]c4c3)C2=O)cc1 (stereo unspecified)	-1	3	4	7	13	-5
Cn1cnnc1SCc1ccc(-c2ccc(Br)cc2)o1	0	9	-11	26*	4	3
Cc1ccc(NC(=S)NC(=O)/C=C/c2ccco2)c(O)c1	2	5	-11	30*	3	5
O=C(COC(=O)c1ccc(OC(F)(F)F)cc1)Nc1ncccn1	1	-1	11	25*	1	15
COc1ccc(CNC(=O)C2=CC(c3ccc(OC)cc3)=NS(=O)(=O)N2C)cc1	-4	3	-4	0	-4	-1
CCOc1ccc(C(=O)NC(C(=O)NCC(c2cccs2)N(C)C)C(C)C)cc1 (stereo unspecified)	0	-3	-2	4	-5	-1
Cc1cc(NC(=O)CCS(=O)(=O)c2nc(-c3ccccc3)cc(C(F)(F)F)n2)no1	-2	4	-2	13	6	-3
CC1C(=O)N2CCCc3cc(S(=O)(=O)N4CCN(c5cccc(Cl)c5)CC4)cc1c32 (stereo unspecified)	1	-3	-1	8	3	2
CC(=O)Oc1cc2c3c(c1)/C(=C1/SC(=S)NC1=O)C(=O)N3C(C)(C)C=C2C	0	16	3	30*	48*	37*
O=C(Nc1cc(S(=O)(=O)N2CCCCC2)ccc1Cl)c1ccccc1NS(=O)(=O)c1ccc(F)cc1	-2	18	-13	22	30*	2
CC(C)NC(=O)CCCN1C(=O)c2ccccc2Sc2ncccc21	3	2	-10	8	0	-6
Cc1ccc(C(=O)N/N=C/c2cn(Cc3ccccc3)c3ccccc23)cn1	-3	11	-8	6	8	1
O=C(Cc1ccc([N+](=O)[O-])cc1)Oc1ccccc1	3	8	-10	.	5	9
Cc1ccc(-c2cc(C(F)F)nc(NCc3cccs3)n2)cc1	-3	4	-11	1	-5	-2
CC1(C(=O)Nc2ccc(Cl)cc2)Cc2c(-c3cccc(C(N)=O)c3)ccnc2O1 (stereo unspecified)	-3	.	2	.	.	.
CCOC(=O)N1CCN(S(=O)(=O)c2ccc(C(=O)NNc3nc4c(C)cc(C)cc4s3)cc2)CC1	1	.	-4	32*	.	.
COc1cccc2cc(C(=O)OCC(=O)NC3CCCC(C)C3C)c(=O)oc12 (stereo unspecified)	-3	10	-6	4	5	19
CCOc1ccc(S(=O)(=O)NCc2ccc3c(c2)OCO3)cc1	-3	2	-7	7	2	-1
